The record followed here is PubChem BioAssay (NCI).

The nature of assay [1]: NCI Yeast Anticancer Drug Screen. Data for the rad50 strain (AID 155).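 Also: 0% = growth of vehicle-only cultures of the same strain.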 The following applies: S. cerevisiae rad50 strain growth inhibition; at 50.0 µM; hits give high values. The method in brief:
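A DNA repair-deficient yeast mutant serves as the test organism; compound-induced growth inhibition is calculated against vehicle-treated cells.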

The nature of assay [2]: NCI Yeast Anticancer Drug Screen. Data for the mec2-1 strain (AID 157). The following applies: S. cerevisiae mec2-1 strain, at 50.0 µM, hits give high values. The method in brief:
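Yeast mec2-1 mutant treated with compound. Readout: growth inhibition vs vehicle controls.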

Assay [3] in a line: NCI Yeast Anticancer Drug Screen. Data for the sgs1 mgt1 strain (AID 161).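 Also: 0% = growth of cultures given vehicle only.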 The conditions noted are these: S. cerevisiae sgs1 mgt1 strain, at 50.0 µM, hits give high values. The method in brief:
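Test agents were incubated with a DNA-repair-mutant yeast strain. Growth was then read and compared against vehicle-treated controls.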

A short description of assay [4]: NCI Yeast Anticancer Drug Screen. Data for the cln2 rad14 strain (AID 165).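 Also: 0% = growth equal to vehicle treated cultures.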 The following applies: S. cerevisiae cln2 rad14 strain, at 50.0 µM, hits give high values. The method in brief: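 cln2 rad14 yeast strain; compound exposure; growth inhibition read vs vehicle controls.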
A short description of assay [5]: NCI Yeast Anticancer Drug Screen. Data for the bub3 strain (AID 167). The following applies: S. cerevisiae bub3 mutant strain, at 50.0 µM, hits give high values. The method in brief:
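Inhibition values come from growth of compound-treated mutant yeast normalised to vehicle-treated controls.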

A short description of assay [6]: NCI Yeast Anticancer Drug Screen. Data for the mlh1 rad18 strain (AID 175). The conditions noted are these: S. cerevisiae mlh1 rad18 strain growth inhibition; at 50.0 µM; hits give high values. The method in brief: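 Yeast w/ defined DNA-repair lesions; compound exposure; growth vs vehicle controls → % inhibition.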

Structures are written as SMILES. Compounds without any hit were thinned out: in the full panel of roughly 79,000, 15% have a hit. A number with no mark means an inactive call. Active and inactive are the calls of the source. Rule as the data show it: active = growth inhibition above about 70%; inactive = the rest.

Take `O=C1CN(C2CCCCC2)CC(=O)N2C(c3ccccc3)CCCN12` (stereo not given): the growth inhibition in assay [1] is 3.3%; in assay [2], -5.4%; in assay [3], 14.7%; in assay [4] it was 11.8%; in assay [5], 0.55%; in assay [6], -1.85%.

In the case of `O=C(C[n+]1ccccc1)N/N=C(/CCC(=O)N(Cc1ccccc1)Cc1ccccc1)CC(=O)c1ccccc1`, the growth inhibition was -21.1% in assay [1]; -21.8% in assay [2]; -38% in assay [3]; 0.85% in assay [4]; -26.6% in assay [5]; -21.8% in assay [6].

Consider `COC(=O)c1cc2ccccc2n1C`, for which the growth inhibition in assay [1] is -25.7%; in assay [2], -45.6%; in assay [3], -30.9%; in assay [4] it was 16.1%; in assay [5], -6.95%; in assay [6] it was -8.15%.

Turning to `CC(=O)OC(=O)C(=O)C(F)C(O)C(C)C` (stereo not given), the growth inhibition was -16.6% in assay [1]; -13.9% in assay [2]; -14.2% in assay [3]; -10.4% in assay [4]; -13.4% in assay [5]; 7.45% in assay [6].

`C=C[C@@]1(C)CCC2(O)C(CCC3C2(C)CCC[C@@]3(C)COC(=O)CC(=O)OC)C1` (stereo not given in full): the growth inhibition in assay [1] was 82.8% (active); in assay [2], 72.1% (active); in assay [3] it was 78% (active); in assay [4] it was 60.5%; in assay [5], 76.3% (active); in assay [6], 79.2% (active).

Regarding `COC(=O)CC1C(=O)OC23CCC1C2(C)CCC1C3CCC2CC(OC(C)=O)CCC21C` (stereo not given), the growth inhibition in assay [1] is 87.4% (active); in assay [2] it was 89.3% (active); in assay [3] it was 90.5% (active); in assay [4] it was 82% (active); in assay [5] it was 87.5% (active); in assay [6] it was 87.9% (active).

Turning to `O=c1[nH]c(=O)n(C2OC(CO)C(O)C2O)cc1OCc1ccccc1` (stereo not given), the growth inhibition in assay [1] is -31.8%; in assay [2] it was -19.8%; in assay [3] it was -22.8%; in assay [4], 4.75%; in assay [5] it was -6.6%; in assay [6], -31.5%.

For `OC(c1cccc(OCc2ccccc2)c1)c1ccccn1` (stereo not given), the growth inhibition in assay [1] was 4.95%; in assay [2], -6.6%; in assay [3], 2.15%; in assay [4] it was -20.9%; in assay [5] it was 2.15%; in assay [6] it was 2%.

`CN(C)N=Nc1ccc(Cl)cc1`: the growth inhibition in assay [1] is -5.15%; in assay [2] it was 21.9%; in assay [3], 16.6%; in assay [4], -56.6%; in assay [5] it was 35%; in assay [6], 8.3%.

For `CCOC(=O)/C=C/c1cccc(F)c1`, the growth inhibition in assay [1] was 19.2%; in assay [2], -5.25%; in assay [3] it was 7.85%; in assay [4], 12%; in assay [5], 12.2%; in assay [6], 10.5%.

Consider `COc1cc2[nH]c3c(c2cc1OC)CCN[C@]31CC[C@]2(CC3c4c(cc(OC)c(O)c42)CCN3C)C[C@H]1OC` (stereo not given in full), for which the growth inhibition is 10.8% in assay [1]; -6% in assay [2]; -16.4% in assay [3]; -2.9% in assay [4]; 7.95% in assay [5]; 7.35% in assay [6].

`Cc1nc2c(c(-c3ccc(Cl)cc3)n1)Cc1c(ccc3ccccc13)O2`: the growth inhibition was -15.4% in assay [1]; -5.9% in assay [2]; -9.2% in assay [3]; -0.1% in assay [4]; -28.8% in assay [5]; -19% in assay [6].

As for `O=C(C(c1ccccc1)C(C(=O)N(Cc1ccccc1)Cc1ccccc1)c1ccccc1)N(Cc1ccccc1)Cc1ccccc1` (stereo not given), the growth inhibition was -44.8% in assay [1]; 7% in assay [2]; -18.9% in assay [3]; -14.3% in assay [4]; -1.35% in assay [5]; 28.3% in assay [6].

As for `CC1CC(C#N)=C2NCCCCN2C1=O` (stereo not given), the growth inhibition was -21.6% in assay [1]; -44.8% in assay [2]; -2.25% in assay [3]; 3.65% in assay [4]; -7.9% in assay [5]; -14.3% in assay [6].

For `O=C(/C=C(/CC(O)(c1ccccc1)c1ccccc1)Nc1ccccc1)c1ccccc1`, the growth inhibition in assay [1] was 10.3%; in assay [2], -2.7%; in assay [3], -6.4%; in assay [4] it was 2.35%; in assay [5], -1.2%; in assay [6], -2.1%.

With `O=C(Cl)c1ccc(Cc2ccc([N+](=O)[O-])cc2)cc1`, the growth inhibition in assay [1] is 14.8%; in assay [2] it was 8.4%; in assay [3] it was 11.4%; in assay [4], -21.9%; in assay [5] it was -17.1%; in assay [6] it was 12.4%.

As to `C1=NCCCCCCCN=Cc2ccccc2NCCNc2ccccc21`, the growth inhibition in assay [1] is 29.1%; in assay [2], 23.8%; in assay [3], 20.4%; in assay [4], 32.4%; in assay [5] it was 38.3%; in assay [6], 44.6%.

Take `CC1CN(C(c2ccccc2)c2ccccc2)CCN1CCO` (stereo not given): the growth inhibition in assay [1] is -3.75%; in assay [2], 20.6%; in assay [3], 12.3%; in assay [4] it was -65.2%; in assay [5], 4.85%; in assay [6], 25.4%.

On to `CCN(CC)C1=CC(=O)C(N(CC)CC)=CC1=O`, for which the growth inhibition in assay [1] is 1.25%; in assay [2] it was 0.15%; in assay [3], -7%; in assay [4] it was -4.5%; in assay [5] it was 13.1%; in assay [6], 2.35%.

As to `CN/N=C(\C)CC(=O)Nc1cccc(Cl)c1C`, the growth inhibition in assay [1] was -13.7%; in assay [2], -17.6%; in assay [3], -1.15%; in assay [4], 17.2%; in assay [5] it was -15%; in assay [6], 1.9%.
